# High-throughput results (PubChem BioAssay)
# PP1 counter: counter-screen for PP5 inhibitors: inhibitors of human PP1-alpha; inhibition, % at 6.7 µM; purified PP1alpha, OMFP fluorescence; hit rate 0.9% among 320,000; AID 2235; P62136;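 active = inhibition above the mean inhibition of all tested compounds plus 3 SD, computed separately for each screening campaign, cut at about 15% in these data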
# SKKanGAS inh: SKKanGAS growth inhibition; S. pyogenes SKKanGAS, kanamycin growth, BacTiter-Glo, 6 h; AID 1662; inhibition, % at 7.5 µM; hit rate 1.3% among 300,000;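 active = mean replicate score, as percent of positive control median, at least 50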;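 note: strain carries kanamycin resistance gene driven by streptokinase promoter and grows in 40 µg/ml kanamycin; loss of luminescence reflects streptokinase promoter inhibition or plain growth inhibition; 0% = median of DMSO wells and 100% = positive control at its reference dose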
# CSC inhib: blocks cancer stem cells; cancer stem cell-like cells viability, luminescence; inhibition, % at 7.5 µM; hit rate 1.1% among 300,000; AID 2717; in the data active = inhibition above about 75%; tested in HMLE shEcad cells
# PP5 inh: PP5 (human) phosphatase inhibition; hit rate 0.18% among 320,000; inhibition, % at 6.7 µM; purified PP5c, OMFP substrate fluorescence;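 active = inhibition above the campaign's mean inhibition across all tested compounds plus 3 SD, cut at about 9.5% in these data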;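 note: 0% = DMSO only and 100% = 100 µM cantharidin control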
# Target sequence (P53041 whole entry, looked up): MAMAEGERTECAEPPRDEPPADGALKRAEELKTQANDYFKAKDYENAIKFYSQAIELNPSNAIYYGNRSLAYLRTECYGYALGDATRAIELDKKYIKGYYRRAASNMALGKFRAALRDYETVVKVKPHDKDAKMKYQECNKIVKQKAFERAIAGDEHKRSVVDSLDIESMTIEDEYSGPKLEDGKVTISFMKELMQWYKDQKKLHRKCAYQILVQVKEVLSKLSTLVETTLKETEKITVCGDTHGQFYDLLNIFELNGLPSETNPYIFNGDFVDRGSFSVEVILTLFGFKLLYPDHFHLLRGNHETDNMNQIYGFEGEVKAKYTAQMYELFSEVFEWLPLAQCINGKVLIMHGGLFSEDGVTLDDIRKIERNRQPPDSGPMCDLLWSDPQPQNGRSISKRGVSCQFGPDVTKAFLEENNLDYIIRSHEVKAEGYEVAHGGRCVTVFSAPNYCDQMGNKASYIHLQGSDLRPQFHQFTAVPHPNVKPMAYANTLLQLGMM
# Beta cell apopt: blocks beta cell apoptosis | INS-1E cytokine-induced death, ATP luminescence, 48 h; percent of positive-control rescue, neutral wells zero | protection from apoptosis, % (no concentration beside the values) | hit rate 0.8% among 300,000;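 active = Every replicate reaches about 75%, or at least half do and their mean reaches it too, limit read from the data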;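 note: 0% = cytokine-treated negative control wells and 100% = positive control rescue; higher means more ATP so stronger rescue from cytokine killing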
# * = called active by the depositor; . = no result shown; ! = not active in a repeat. A selection: hits, their analogues and other compounds. The true share with any hit is near 3.1%.
SMILES,PP1 counter,SKKanGAS inh,CSC inhib,PP5 inh,Beta cell apopt
c1cc2cc(-c3c(-c4ccc5c(c4)OCO5)noc3-c3ccsc3)ccc2[nH]1,-3,42,121*,4,15
O=C(COC(=O)CNC(=O)c1ccccc1)Nc1ccc(Cl)cc1C(F)(F)F,-4,7,.,0,-9
CC1CCc2c(sc(NS(=O)(=O)c3ccccc3)c2C(=O)OC(C)C)C1 (stereo not given),0,95*,-6,0,1
CCOC(=O)c1csc(N/N=C2\CCCc3ccccc32)n1,3,50*,10,3,5
O=C(NNC1=C(C(=O)C(F)(F)F)CCC1)c1cccc(Cl)c1,1,96*,113*,4,18
Cc1ccc(C(=O)Nc2ccc(C(=O)N/N=C/c3ccncc3)cc2)cc1,16*,-9,-8,-1,5
COCCNc1oc(/C=C/c2ccccc2OC)nc1S(=O)(=O)c1ccccc1,2,-1,-21,4,8
CCOc1cc(/C=C2\C(=O)N(c3nc(-c4ccc(Br)cc4)cs3)N=C2c2ccccc2)ccc1O,12,73*,99*,1,.
O=C(Nc1cccc(/C=C/c2ccccn2)c1)c1ccc(-n2cncn2)c([N+](=O)[O-])c1,-1,8,28,4,.
CCC(=C(c1ccc(OC)cc1)c1ccc(OC)cc1)c1cn(CC(O)CN2CCN(C)CC2)c2ccccc12 (stereo not given),6,.,107*,7,1
CCc1c(C)[nH]n(-c2nc(-c3ccccc3)cs2)c1=O,-1,-2,-35,1,.
Cc1cc2c(cc1C)-c1c(ssc1=Nc1ccc(S(N)(=O)=O)cc1)C(C)(C)N2,-5,50*,-2,5,28
O=[N+]([O-])c1ccc(N2CCN(C(=S)Nc3ccc(F)cc3)CC2)cc1,1,-2,16,3,76*
FC(F)(F)c1cc(Nc2ccccc2)nc(-c2ccccn2)n1,14,77*,5,-1,7
CN(Cc1cnc2nc(N)nc(N)c2n1)c1ccc(C(=O)N[C@@H](CCC(=O)O)C(=O)O)cc1,0,89*,86*!,0,5
COc1cc2c(C)nc3c(c(C)nn3-c3ccccc3)c2cc1OC,-8,-19,-2,0,-7
Cc1nn(-c2ccc(F)cc2)c(Cl)c1C(=O)N(C)CC(=O)Nc1cccc(F)c1,-2,-3,1,2,1
CCSc1nnc(-c2sc3nnc(-c4ccccc4)c(-c4ccccc4)c3c2N)o1,5,12,120*,2,19
COc1cc(/C=N/NC(=O)c2cc(-c3ccccc3)nc3ccccc23)ccc1O,1,3,-5,3,6
CCCCSc1ccc(NC(=O)c2cccnc2)cc1,-2,-17,0,2,100*
S=c1[nH]nc(-c2ccccn2)n1/N=C/c1ccc(-c2ccccc2Cl)o1,15*,-5,-9,-2,-2
COc1ccccc1NS(=O)(=O)c1cccc(NC(=O)c2[nH]c(C)c(C(C)=O)c2C)c1,-1,4,-5,4,76*
CCOC(=O)[C@@H]1[C@H]2COc3cc(OC)ccc3[C@@H]2N2C(=O)N(c3cccc(C)c3)C(=O)[C@]12C,.,.,-7,.,0
C=CCn1c(COc2ccccc2)nnc1SCC(=O)N/N=C/c1cc(Cl)ccc1O,-3,63*,21,2,-10
CCC(=O)c1ccc(OCC(=O)OCC(=O)NCCC2=CCCCC2)cc1,-5,0,-3,1,-3
SMILES,PP1 counter,SKKanGAS inh,CSC inhib,PP5 inh,Beta cell apopt
CCCCCCCCCCC(=O)NNC(=O)c1c(O)c2ccccc2n(CC)c1=O,-1,101*,-12,-2,-2
CC1=[N+]([O-])C(C)(C)C(c2ccc(Br)cc2)=[N+]1[O-],0,-4,-10,-1,-2
CC(C)Cn1c(O)c(/C=C2\C=NN=C2c2ccccc2)sc1=S,2,0,90*,2,-7
COC(=O)/C(=C\c1ccc(O)cc1)c1nc2ccccc2[nH]1,-1,16,-14,0,-9
CCOC(=O)c1ccc(-n2[nH]c(-c3ccccc3)cc2=O)cc1,9,32,79*,2,12
CS(=O)(=O)/C(C#N)=C\c1cnc(S(=O)(=O)c2ccccc2)s1,-2,34,19,0,7
O=C(CC(=O)NC1CCCCC1)N/N=C/c1ccccc1[N+](=O)[O-],0,0,.,-1,-3
O=C1CC(=C2c3ccccc3-c3ccccc32)C(=O)N1CCN1CCN(c2ccccc2)CC1,17*,0,-13,4,4
CNC(=S)N1CCN(c2c(F)cc3c(=O)c(C(=O)O)cn(C4CC4)c3c2OC)CC1C (stereo not given),16*,104*,-15,5,7
Clc1cccc(N/N=C(\Cc2nc3ccccc3[nH]2)c2ccccc2)c1,4,91*,-5,2,16
Cc1ccc(C(=O)NC(=C(Cl)Cl)S(=O)(=O)c2ccccc2)cc1,0,-11,98*,1,4
CCOC(=O)C1(Cc2ccccc2C(F)(F)F)CCN(C2CCN(C(C)=O)CC2)CC1,4,-6,8,-1,-2
CCc1ccc(-c2nc(CS(=O)CC(=O)O)c(C)o2)cc1 (stereo not given),0,-8,-1,-2,-1
Cc1ccc(C(=O)Nc2ccc(C(=O)O)cc2NC(=O)c2ccc(C)cc2)cc1,0,8,7,2,0
COc1ccccc1C1c2ccc3ccccc3c2Oc2ncn(CCCO)c(=N)c21 (stereo not given),1,3,17,2,13
CC(=O)N[C@@H](Cc1c[nH]c2ccccc12)C(=O)NCc1ccccc1,-1,0,5,-2,.
Oc1cccc(/C=N/NC(=S)Nc2cccnc2)c1O,-1,22,74,4,87*
CC(C)Cc1nc2oc3c(Cl)ncnc3c2c2c1CCCC2,-2,-11,76*,-1,3
CCn1c(=O)c2c(nc(SCC(=O)N3CCCC(C)C3)n2C)n(C)c1=O (stereo not given),0,-3,-21,1,1
Cc1cccc(N2CCN(S(=O)(=O)c3c(C)noc3/C=C/N(C)C)CC2)c1C,2,15,29,2,0
CCOC(=O)CCS(=O)(=O)c1nc(-c2ccccc2)cc(C(F)(F)F)n1,2,6,100*,2,31
COc1cc2ccc(=O)oc2c(O)c1OCC=C(C)C,2,0,11,2,-4
Cc1ccc(COc2ccccc2-c2cc(C(=O)N/N=C/c3cccnc3)[nH]n2)cc1,8,63*,78*,3,4
Cc1ccc(O)c(O)c1,-3,1,8,0,-9
COCCNC(=O)NC(=O)CN1CCN(C(c2ccccc2)c2ccccc2)CC1,-2,-6,-14,2,-2
CC(NC(=O)c1ccc(F)cc1F)C1CC2CCC1C2 (stereo not given),6,11,16,2,0
COC(=O)c1c(C)oc2ccc(N(C(=O)c3ccncc3)S(=O)(=O)c3ccc4ccccc4c3)cc12,4,15,8,1,105*
CCOc1ccccc1NC(=O)C(NCC1CCCCC1)c1ccccc1 (stereo not given),2,55*,24,1,2
CCn1c(SCC(=O)N(C)C2CCS(=O)(=O)C2)nnc1-c1ccccc1 (stereo not given),-2,-5,-10,0,-13
O=C(N/N=C/c1cc(Br)c(O)c(Br)c1O)c1cccnc1,-1,8,55,3,34
